Experimental data taken from PubChem BioAssay (NCATS).
Results filed as inconclusive are left out. A call without a number means that no potency is given here. Unmarked numbers belong to inactive results. Activity calls are given as the source filed them. Unless noted, calls follow the shape of the dose curve; as a rule, active = well fitted curve in the direction sought with a large enough effect; inconclusive = small, poorly fitted or top-dose-only effect, or another doubt; inactive = no such curve, though single readings can be large; an effect the other way counts as inactive or inconclusive.

Experiments:
[1] = system: Zika virus NS2B-NS3 protease; assay: Primary screen GU AMC qHTS for Zika virus inhibitors (AID 1347154); also: nearly all actives have a fitted effect of over 70% in size
How it was run: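 Unlinked Zika NS2B hydrophilic domain–NS3 protease complex at 25 nM in 10 mM Tris-HCl pH 8.0, 0.01% Tween 20, with an AMC peptide substrate. Fluorescence change (340/450 nm) over 15 min at room temperature, normalized to controls, fitted to 4-parameter Hill.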

[2] = target: Calcium and integrin-binding protein 1 (Homo sapiens) (UniProt Q99828); assay: Primary qHTS for Identification of Calcium Integrin Binding Protein 1 (CIB1) Competitor (AID 1508620)
How it was run: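 Fluorescence polarization competition: GST-tagged CIB1 (1 uM final) preincubated with compound 15 min at room temperature, then FITC-labelled alphaIIb peptide (100 nM final) added. After 15 min at room temperature, polarization read at Ex 480/Em 540.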

[3] = target: Cytochrome P450 3A4 (Homo sapiens) (UniProt P08684); assay: Cytochrome P450 family 3 subfamily A member 4 (CYP3A4) small molecule antagonists: luciferase qHTS assay (AID 1645841; active = well fitted curve in the direction sought with a large enough effect in the repeat runs; an effect the other way counts as inactive or inconclusive; also: nearly all actives have a fitted effect of over 45% in size)
How it was run: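 P450-Glo CYP3A4 enzyme with proluciferin substrate preincubated 10 min with compound at room temperature, then NADPH regeneration 1 h. Luciferin detection reagent added for 20 min; luminescence recorded. Ketoconazole positive control.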

[4] = target: Cytochrome P450 2C9 (Homo sapiens) (UniProt P11712); assay: Cytochrome P450 family 2 subfamily C member 9 (CYP2C9) small molecule antagonists: luciferase qHTS assay (AID 1645842; active = well fitted curve in the direction sought with a large enough effect in the repeat runs; an effect the other way counts as inactive or inconclusive; also: nearly all actives have a fitted effect of over 55% in size)
How it was run: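 Luminescence, after 20 min with luciferin detection reagent, reflected CYP2C9 turnover during a 1 h NADPH-driven reaction at 37C. Enzyme-substrate mix contained 0.4% bovine serum albumin and was preincubated with compound 10 min at room temperature.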

[5] = Primary qHTS for inhibitors of nuclear receptor binding SET domain protein 2 (NSD2) in an isogenic RCH-ACV NSD2 p.E1099K mutant (9B) (AID 1645876); also: nearly all actives have a fitted effect of over 70% in size
[6] = Primary qHTS for inhibitors of nuclear receptor binding SET domain protein 2 (NSD2) in an RCH-ACV wild type WT cells (2C) (AID 1645877); also: nearly all actives have a fitted effect of over 70% in size
[7] = target: Phospholipid hydroperoxide glutathione peroxidase GPX4 (Homo sapiens) (UniProt P36969); assay: Primary qHTS Assay for Inhibitors of Recombinant Selenoprotein Glutathione Peroxidase 4 (GPX4) (AID 1845192); conditions: outcome: dose series up to 50 µM unless noted; also: nearly all actives have a fitted effect of over 65% in size
How it was run: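 GR-coupled assay: recombinant GPX4 preincubated 30 min with compound at room temperature; final 200 nM GPX4, 1 mM GSH, 0.5 mM cumene hydroperoxide, 0.5 mM NADPH, 100 nM GR, 0.01% BSA, pH 7.5 Tris. NADPH fluorescence (340/450 nm) read at 0 and 15 min.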

[8] = Counterscreen qHTS for small molecule stabilizers of the endoplasmic reticulum resident proteome: GLuc-NoTag assay (AID 1508627);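 also: SH-SY5Y cells given compound then 100 nM thapsigargin to empty ER calcium; series mostly up to about 76 µM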
How it was run: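 SH-SY5Y cells stably expressing constitutively secreted GLuc without SERCaMP tag, exposed to compound for 19 hr, then to 100 nM thapsigargin for 4 hr at 37C. Medium luciferase was read by coelenterazine luminescence without lysis.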

[9] = Confirmatory qHTS for small molecule stabilizers of the endoplasmic reticulum resident proteome: Secreted ER Calcium Modulated Protein (SERCaMP) assay (AID 1508628); also: potency is read from the fitted curve at half-maximal effect; nearly all actives have a fitted effect of over 40% in size
How it was run: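 SH-SY5Y cells stably expressing GLuc-SERCaMP, treated 16 h with compound (primary 1.53, 7.67, 38.3 uM; confirmation 11 concentrations, up to 76.6 uM), then 100 nM thapsigargin for 4 h. Secreted Gaussia luciferase in medium read by coelenterazine luminescence.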

[10] = Cell Viability qHTS for small molecule stabilizers of the endoplasmic reticulum resident proteome (AID 1508629); conditions: cell viability counter-screen, 100 nM thapsigargin for final 4 h;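 also: human SH-SY5Y neuroblastoma cells carrying the GLuc-SERCaMP reporter; compound exposure about 46 h in total before the viability read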

Sequence of Cytochrome P450 2C9 (Homo sapiens) (P11712 whole entry, looked up): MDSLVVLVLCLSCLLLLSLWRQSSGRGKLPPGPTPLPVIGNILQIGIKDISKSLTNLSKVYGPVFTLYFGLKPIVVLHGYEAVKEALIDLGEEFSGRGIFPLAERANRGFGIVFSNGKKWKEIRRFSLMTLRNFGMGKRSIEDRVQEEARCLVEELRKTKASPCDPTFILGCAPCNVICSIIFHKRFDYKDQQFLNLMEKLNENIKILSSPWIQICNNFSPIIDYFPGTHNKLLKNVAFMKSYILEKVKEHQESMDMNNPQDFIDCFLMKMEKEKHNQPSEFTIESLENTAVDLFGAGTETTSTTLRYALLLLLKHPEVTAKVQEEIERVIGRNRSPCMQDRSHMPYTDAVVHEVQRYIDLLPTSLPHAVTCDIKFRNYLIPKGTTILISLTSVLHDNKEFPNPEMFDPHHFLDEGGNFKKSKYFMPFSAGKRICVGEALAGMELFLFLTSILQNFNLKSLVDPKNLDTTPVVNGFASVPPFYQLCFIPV
Sequence of Phospholipid hydroperoxide glutathione peroxidase GPX4 (Homo sapiens) (P36969 whole entry, looked up): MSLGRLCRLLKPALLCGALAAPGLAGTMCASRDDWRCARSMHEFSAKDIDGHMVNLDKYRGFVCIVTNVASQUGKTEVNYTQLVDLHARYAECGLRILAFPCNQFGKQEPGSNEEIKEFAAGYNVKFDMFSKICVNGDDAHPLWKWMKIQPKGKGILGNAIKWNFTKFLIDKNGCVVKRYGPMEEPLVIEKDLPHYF
Sequence of Calcium and integrin-binding protein 1 (Homo sapiens) (Q99828 whole entry, looked up): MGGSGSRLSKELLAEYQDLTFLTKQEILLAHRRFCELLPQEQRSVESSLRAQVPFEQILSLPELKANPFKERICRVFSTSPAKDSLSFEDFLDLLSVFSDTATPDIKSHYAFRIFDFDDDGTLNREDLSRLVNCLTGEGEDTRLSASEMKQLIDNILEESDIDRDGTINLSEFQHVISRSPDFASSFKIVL
Sequence of Cytochrome P450 3A4 (Homo sapiens) (P08684 whole entry, looked up): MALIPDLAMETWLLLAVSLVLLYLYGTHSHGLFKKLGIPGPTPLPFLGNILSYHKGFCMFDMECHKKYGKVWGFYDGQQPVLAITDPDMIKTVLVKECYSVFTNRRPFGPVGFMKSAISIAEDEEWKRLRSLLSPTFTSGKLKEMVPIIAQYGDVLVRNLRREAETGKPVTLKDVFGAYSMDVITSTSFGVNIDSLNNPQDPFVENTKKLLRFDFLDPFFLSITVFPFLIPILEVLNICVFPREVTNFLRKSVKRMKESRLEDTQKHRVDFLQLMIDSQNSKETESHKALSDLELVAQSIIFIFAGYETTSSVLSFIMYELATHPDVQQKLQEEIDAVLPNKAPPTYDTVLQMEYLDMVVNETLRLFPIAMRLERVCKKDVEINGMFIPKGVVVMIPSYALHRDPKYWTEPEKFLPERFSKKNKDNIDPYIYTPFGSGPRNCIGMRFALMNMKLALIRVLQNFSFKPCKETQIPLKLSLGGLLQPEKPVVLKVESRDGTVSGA

Compound | outcome [1] | outcome [2] | outcome [3] | outcome [4] | Potency [5] | Potency [6] | outcome [7] | Potency [1] | Potency [8] | Potency [9] | max response [10] [%]
CCCCN=C(N)NC(=N)N | inactive | inactive | inactive | inactive | inactive | inactive | inactive [setting not given] | – | – | – | –
CN(Cc1ccccc1)C(=O)[C@H](Cc1ccc2ccccc2c1)NC(=O)[C@@H]1CCCN1C(=O)Nc1ccccc1[N+](=O)[O-] | – | – | – | – | – | – | – | inactive | inactive | 10 µM (active) | 12.2
